From the supplement of paper PMC13380429

Test system: Vero E6 infected with SARS-CoV-2
Experiment: inhibition of SARS-CoV-2 cytopathic effect; higher = more antiviral protection, active = above 15
Conditions: 48 h

Measured: inhibition of SARS-CoV-2 cytopathic effect

Fc1ccc(-c2nc3n(c2-c2ccncc2)CCS3)cc1
inactive: 1 nM 1.58% | 8.33 nM -0.78% | 100 nM -1.15% | 833.33 nM -1.03% | 10000 nM -1.09%

C[C@]12C=CC(=O)C=C1CC[C@@H]1[C@@H]2[C@@H](O)C[C@@]2(C)[C@H]1CC[C@]2(O)C(=O)COP(=O)(O)O [prednisolone-sodium-phosphate]
inactive: 1 nM -6.31% | 8.33 nM -10% | 100 nM -8.54% | 833.33 nM -9.6% | 10000 nM -4.78%

C[C@H]1CN(C[C@H](Cc2ccccc2)C(=O)NCC(=O)O)CC[C@@]1(C)c1cccc(O)c1 [alvimopan]
inactive: 1 nM 1.74% | 8.33 nM 3.07% | 100 nM 3.04% | 833.33 nM -0.26% | 10000 nM 2.12%

Cc1ccc(S(=O)(=O)NC(=O)NN2CCCCCC2)cc1 [tolazamide]
inactive: 1 nM 1.07% | 8.33 nM -0.36% | 100 nM 0.85% | 833.33 nM 1.43% | 10000 nM 2.51%

Nc1c(CC(=O)O)cccc1C(=O)c1ccc(Br)cc1 [bromfenac]
inactive: 1 nM -1.88% | 8.33 nM 0.84% | 100 nM -0.8% | 833.33 nM -0.93% | 10000 nM -0.48%

O[C@@H]1CCCC[C@H]1N1CCC(c2ccccc2)CC1 (racemic) [vesamicol]
inactive: 1 nM 0.17% | 8.33 nM 1.74% | 100 nM 0.78% | 833.33 nM 1.42% | 10000 nM 1.14%

CCNC(=O)NS(=O)(=O)c1sc(CC(C)C)cc1-c1ccc(Cn2c(-c3ccccc3)nc(OC)c2C=O)cc1
inactive: 1 nM -1.39% | 8.33 nM -0.39% | 100 nM 2.26% | 833.33 nM 1.08% | 10000 nM 0.67%

CCCCCCCCCCCCCCCCNc1ccc(C(=O)O)cc1 [cetaben]
inactive: 1 nM 2.02% | 8.33 nM 3.28% | 100 nM 1.52% | 833.33 nM 1.67% | 10000 nM -2.46%

COC(=O)[C@H](c1ccccc1Cl)N1CCc2sccc2C1 [clopidogrel]
inactive: 1 nM 0.4% | 8.33 nM 0.66% | 100 nM 1.82% | 833.33 nM -3.38% | 10000 nM -0.85%

COc1ccc(-c2cc(=S)ss2)cc1 [anethole-trithione]
inactive: 1 nM 1.7% | 8.33 nM -0.29% | 100 nM 1.29% | 833.33 nM -1.2% | 10000 nM 2.76%

CC1(C)S[C@@H]2[C@H](NC(=O)[C@H](N)c3ccc(O)cc3)C(=O)N2[C@H]1C(=O)O [amoxicillin]
inactive: 1 nM -2.41% | 8.33 nM -1% | 100 nM -0.76% | 833.33 nM -0.16% | 10000 nM -2.88%

CC(C)NC[C@@H](O)c1ccc(O)c(O)c1 (racemic) [isoprenaline]
inactive: 1 nM 1.39% | 8.33 nM -0.18% | 100 nM -0.08% | 833.33 nM 0.77% | 10000 nM -2.47%

N#C/C(=C\c1ccc(O)c(O)c1)C(=O)NCc1ccccc1
inactive: 1 nM 5.06% | 8.33 nM 3.47% | 100 nM 7.47% | 833.33 nM 0.08% | 10000 nM 5.05%

CCC(C)(C)C(=O)C(=O)N1CCC[C@H]1C(=O)OCCCc1cccnc1
inactive: 1 nM 0.46% | 8.33 nM 0.86% | 100 nM 1.28% | 833.33 nM -0.32% | 10000 nM 1.17%

CCCCOc1ccc(-c2cncc(C(=O)NCc3cccnc3N3CCOCC3)c2)cc1Cl
inactive: 1 nM -0.69% | 8.33 nM -2.48% | 100 nM -0.55% | 833.33 nM -1.43% | 10000 nM -3.95%

Cc1ccc(-c2cn3c4c(sc3n2)CCCC4)cc1 [pifithrin-cyclic]
inactive: 1 nM -1.71% | 8.33 nM -2.91% | 100 nM 1.98% | 833.33 nM 0.25% | 10000 nM 0.74%

Cn1c(=O)c2c(ncn2CC(=O)Nc2ccc(-c3ccccc3)nn2)n(C)c1=O
inactive: 1 nM 2.25% | 8.33 nM 0.06% | 100 nM 1.35% | 833.33 nM 4.8% | 10000 nM 7.55%

Cc1c(-c2ccccc2)oc2c(C(=O)OCCN3CCCCC3)cccc2c1=O [flavoxate]
inactive: 1 nM -1.05% | 8.33 nM 0.44% | 100 nM 0.93% | 833.33 nM -0.65% | 10000 nM 0.61%

O=C(Nc1ncc(SCCN2CCCC2)s1)[C@]1(c2ccc(S(=O)(=O)C3CC3)cc2)C[C@H]1C1CCCCC1
inactive: 1 nM 1.58% | 8.33 nM -0.96% | 100 nM -2.63% | 833.33 nM -2.76% | 10000 nM -5.6%

Cn1cc(-c2ccc3nnc(Sc4ccc5ncccc5c4)n3n2)cn1
inactive: 1 nM 0.46% | 8.33 nM -0.33% | 100 nM -1.37% | 833.33 nM -0.25% | 10000 nM 3.33%

Cc1cc2cc3c(C)cc(=O)oc3c(C)c2o1 [trioxsalen]
inactive: 1 nM 1.96% | 8.33 nM 2.74% | 100 nM 0.65% | 833.33 nM 3.62% | 10000 nM -0.06%

O[C@H]1[C@H](O)[C@@H](O)[C@H](O)[C@@H](O)[C@H]1O [inositol]
inactive: 1 nM -0.68% | 8.33 nM 0.73% | 100 nM -1.55% | 833.33 nM 1.69% | 10000 nM 2.84%

CN1C(=O)C(F)=C[C@]2(C)[C@H]3CC[C@]4(C)[C@@H](C(=O)NCc5nc6cccnc6[nH]5)CC[C@H]4[C@@H]3CC[C@@H]12
inactive: 1 nM 0.34% | 8.33 nM -0.43% | 100 nM -0.05% | 833.33 nM 2.35% | 10000 nM 1.08%

C[C@]1(O)C[C@@H](c2nc(-c3ccc4ccc(-c5ccccc5)nc4c3)c3c(N)nccn32)C1 [linsitinib]
inactive: 1 nM 1.22% | 8.33 nM -0.2% | 100 nM -1.12% | 833.33 nM 0.58% | 10000 nM 1.2%

COc1cc(N2CCC(N3CCN(C)CC3)CC2)ccc1Nc1ncc(Cl)c(Nc2ccccc2P(C)(C)=O)n1 [brigatinib]
inactive: 1 nM 0.45% | 8.33 nM -1.85% | 100 nM -2.21% | 833.33 nM -0.42% | 10000 nM -5.17%

CO/N=C(\C(=O)N[C@@H]1C(=O)N2C(C(=O)[O-])=C(C[n+]3ccn4ncccc43)CS[C@H]12)c1nsc(N)n1 [cefozopran]
inactive: 1 nM -1.88% | 8.33 nM 1.38% | 100 nM -0.43% | 833.33 nM -0.82% | 10000 nM -0.02%

O=C(Nc1cnccc1Cl)N1CCN(Cc2ccc3c(c2)OC(F)(F)O3)CC1
inactive: 1 nM 1.58% | 8.33 nM -1.35% | 100 nM 1.93% | 833.33 nM 0.76% | 10000 nM 0.7%

NC(=O)Nc1sc(-c2ccc(F)cc2)cc1C(N)=O
inactive: 1 nM 1.14% | 8.33 nM -0.06% | 100 nM -0.35% | 833.33 nM -3.05% | 10000 nM -0.22%

O=c1ccc2cc(O[C@@H]3O[C@H](CO)[C@@H](O)[C@H](O)[C@H]3O)c(O)cc2o1 [esculin]
inactive: 1 nM -1.01% | 8.33 nM -0.49% | 100 nM -1.32% | 833.33 nM -1.49% | 10000 nM -0.95%

CCN(CC)CCOC(=O)C1(C2CCCCC2)CCCCC1 [dicycloverine]
inactive: 8.33 nM 0.53% | 100 nM 2.57% | 833.33 nM 0.85% | 10000 nM 1.16%
active: 1 nM 17.5%

c1cn2cc(-c3ccc4cn[nH]c4c3)nc(Nc3ccc(N4CCOCC4)cc3)c2n1
inactive: 1 nM -4.37% | 8.33 nM -3.35% | 100 nM -4.69% | 833.33 nM 0.03% | 10000 nM -4.57%

O=C(/C=C/c1ccc(O)c(O)c1)OCCc1ccccc1 [caffeic-acid-phenethyl-ester]
inactive: 1 nM -3.4% | 8.33 nM -2.75% | 100 nM -2.14% | 833.33 nM 2.36% | 10000 nM 7.5%

C[N+]12CCC(CC1)C(OC(=O)C(O)(c1ccccc1)c1ccccc1)C2 (stereo not given) [clidinium]
inactive: 1 nM -2.04% | 8.33 nM 1.76% | 100 nM -0.23% | 833.33 nM 0.86% | 10000 nM -1.97%

NS(=O)(=O)NCCNc1nonc1/C(=N/O)Nc1ccc(F)c(Br)c1
inactive: 1 nM -1.72% | 8.33 nM -0.99% | 100 nM -3.11% | 833.33 nM 3.1% | 10000 nM -1.01%

CCN1C(=O)CNc2ncc(-c3ccc(-c4nc[nH]n4)nc3C)nc21
inactive: 1 nM 2.11% | 8.33 nM 2.76% | 100 nM 2.06% | 833.33 nM 2.77% | 10000 nM -4.67%

C[C@@H]1COCCN1c1cc(C2([S@](C)(=N)=O)CC2)nc(-c2ccnc3[nH]ccc23)n1
inactive: 1 nM -1.91% | 8.33 nM -1.92% | 100 nM 0.5% | 833.33 nM 1.27% | 10000 nM 1.76%

N#Cc1cc(NC(=O)C(=O)O)c(Cl)c(NC(=O)C(=O)O)c1 [lodoxamide]
inactive: 1 nM -2.56% | 8.33 nM 1.86% | 100 nM -0.16% | 833.33 nM -3.06% | 10000 nM -0.06%

COC(=O)/C=C/C(=O)OCCN1C(=O)CCC1=O [diroximel-fumarate]
inactive: 1 nM -3.18% | 8.33 nM -0.95% | 100 nM -3.4% | 833.33 nM -1.82% | 10000 nM 11.3%

O=C(NC(=O)c1c(F)cccc1F)Nc1cc(Cl)c(OC(F)(F)C(F)C(F)(F)F)cc1Cl (stereo not given) [lufenuron]
inactive: 1 nM 1.67% | 8.33 nM 2.18% | 100 nM -1.16% | 833.33 nM 2.95% | 10000 nM 1.2%

O=C(CCCN1CCC(n2c(=O)[nH]c3ccccc32)CC1)c1ccc(F)cc1 [benperidol]
inactive: 1 nM 0.17% | 8.33 nM -0.44% | 100 nM -0.77% | 833.33 nM 2.15% | 10000 nM -4.28%
